Screening results from PubChem BioAssay.
An excerpt weighted towards active compounds, which were near 3.9% of everything screened.
PLK1 PBD inh: inhibitors of human PLK1 polo-box domain binding | P53350 | Plk1 PBD binding of FITC phosphopeptide, fluorescence polarization | Potency, µM, for inactives: max response, negative = inhibition, usual class: inhibitors | 360,000 tested, 2.8% active | AID 720504; also: series mostly up to about 57 µM; % is scaled to controls: 0 for no effect and ±100 for the full control effect; nearly all actives have a fitted effect of over 65% in size
VDR inhibitor: blocks the human vitamin D receptor; P11473; AID 504847; 400,000 tested, 0.93% active; Potency, µM, inactives show max response, negative = inhibition, actives largely listed as inhibitors; VDR-SRC2-3 peptide fluorescence polarization, 2 h; also: % is scaled to controls: 0 for no effect and ±100 for the full control effect
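Measured by FP: displacement of SRC2-3 coactivator peptide from VDR by library compounds, following a two-hour ambient incubation.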
BRCA1 expr act: BRCA1 expression activation | Potency, µM (highest dose often 46.1 µM), without a hit: at the highest dose activation, usual class: activators | 380,000 tested, 1.1% active | AID 624202 | MCF7-BRCA1-FFLuc reporter, luminescence, 48 h; response scale: scaled: vehicle 0%, 10 µM genistein 100%; also: nearly all actives have a fitted effect of over 80% in size
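Reporter cells (MCF7, BRCA1 promoter-firefly luciferase) received library compounds across a concentration series for 48 h. End-point luminescence was measured and concentration-effect curves derived after normalization.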
Tb PFK block: inhibitors of T. brucei phosphofructokinase; O15648; T. brucei PFK, ADP-Glo luminescence; Potency, µM (series often up to 57.5 µM), without a hit: top-dose activity, negative = inhibition, usual class: inhibitors; 330,000 tested, 0.17% active;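 also: 0% = uninhibited 1x PFK enzyme wells and -100% = no-enzyme wells; nearly all actives have a fitted effect of over 60% in size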
Target sequence (O15648 whole entry, looked up): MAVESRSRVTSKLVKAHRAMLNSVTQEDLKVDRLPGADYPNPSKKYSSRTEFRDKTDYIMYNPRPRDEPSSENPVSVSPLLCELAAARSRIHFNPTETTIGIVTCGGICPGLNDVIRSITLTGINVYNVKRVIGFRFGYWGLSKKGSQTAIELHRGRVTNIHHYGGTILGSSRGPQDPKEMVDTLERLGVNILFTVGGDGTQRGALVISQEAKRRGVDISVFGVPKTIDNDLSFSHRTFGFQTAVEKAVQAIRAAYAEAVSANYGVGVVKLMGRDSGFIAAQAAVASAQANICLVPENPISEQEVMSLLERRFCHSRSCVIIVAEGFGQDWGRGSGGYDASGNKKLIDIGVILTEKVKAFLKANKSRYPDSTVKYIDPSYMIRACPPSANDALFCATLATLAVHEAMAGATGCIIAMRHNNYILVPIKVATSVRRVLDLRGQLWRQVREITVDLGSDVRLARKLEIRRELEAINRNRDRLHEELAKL
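Luminescent ADP detection (ADP-Glo, two-step: ATP depletion then ADP-to-ATP conversion for luciferase) reported PFK activity after 45 min room-temperature reaction of 1.25 nM enzyme with 0.5 mM F6P and 0.1 mM ATP at pH 8.0.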
* hit, by the source's call; ? = inconclusive; nt = not tested or not shown. Calls follow the shape of the dose curve; as a rule, active = well fitted curve in the direction sought with a large enough effect; inconclusive = small, poorly fitted or top-dose-only effect, or another doubt; inactive = no such curve, though single readings can be large; an effect the other way counts as inactive or inconclusive. Potency is read from the fitted curve at half-maximal effect.

SMILES	PLK1 PBD inh	VDR inhibitor	BRCA1 expr act	Tb PFK block
O=S(=O)(c1ccc2[nH]c3c(c2c1)CCCC3)N1CCCCC1	2%	89µM*	-83%	1%
COc1cc(Br)ccc1C1C(C(=O)Nc2ccc(C)cc2C)=C(C)Nc2nnnn21 (centres undefined)	nt	-3%	nt	nt
CCOC(=O)c1ccc(N/C=C\C(=O)c2cccc(OC)c2)cc1	-11%	-13%	3.5µM*	5%
CN=c1c([N+](=O)[O-])nn(-c2ccc3c(c2)OCCO3)n1O	24µM*	-19%	16%	-1%
CC1=NN(c2ccc(Cl)cc2)C(=O)C1C(c1ccccc1O)c1c(C)[nH]n(-c2ccc(Cl)cc2)c1=O (centres undefined)	24µM*	-69%	-49%	-14%
O=C(CN1C(=O)CC(c2ccco2)Sc2ccccc21)Nc1ccc(Br)cc1 (centres undefined)	nt	-3%	-6%	nt
O=C(Nc1ccc2c(c1)OCO2)c1cnc2n(c1=O)CCS2	-10%	-8%	2.5µM*	5%
CC1CCCCN1CC(=O)NC(c1ccccc1)c1ccccc1 (centres undefined)	-2%	-17%	-8%	0%
CN(C)CC1CCC/C(=C\c2ccc(OC(=O)/C=C/c3ccc(Cl)c(Cl)c3)cc2)C1=O (centres undefined)	-19%	?	11%	nt
C=CCn1c(C)csc1=Nc1ccc(C(C)=O)cc1	-14%	-6%	96%	-6%
C/C(=N\Nc1ccc(Cl)c(C(=O)O)c1)c1ccc(N2CCOCC2)cc1	?	10%	?	0%
O=C(O)/C(CC(=O)c1ccc(Cl)cc1)=N/Nc1ccc([N+](=O)[O-])cc1[N+](=O)[O-]	24µM*	-27%	-1%	10%
CCCCn1c(N)c(N(CC(C)C)C(=O)c2cccc(S(=O)(=O)N(CC)c3ccccc3)c2)c(=O)[nH]c1=O	-4%	-7%	-10%	nt
CCCn1c(SCC(=O)c2ccc(CC)cc2)n[nH]c1=O	8.4µM*	-26%	-11%	-2%
CCNc1oc(-c2cccc3ccccc23)nc1C#N	-5%	-12%	71%	nt
Fc1cccc2sc(N3CCCCC3)nc12	-9%	-10%	13µM*	-1%
c1ccc2[nH]c3cc4ncnc4cc3nc2c1	24µM*	-13%	0%	-21%
O=C(NN1C(=O)/C(=C/c2cc([N+](=O)[O-])ccc2O)SC1=S)c1ccccc1O	nt	nt	nt	-7%
Cc1ccc(NC(=O)c2cc(S(=O)(=O)N3CCOCC3)ccc2F)c(C)c1	-15%	-7%	31%	-1%
C/C(=C\C(=O)c1ccc(Br)cc1)Nc1cccc(Cl)c1	0%	-11%	75%	nt
O=c1[nH]c(=S)c2[nH]cnc2[nH]1	nt	-4%	6%	nt
C/C(=N\NC(=O)c1cccs1)c1ccc2c(c1)OCO2	2%	-15%	8.9µM*	-2%
CC(C)c1cc(C(=O)NC2CCCCC2)no1	2%	-6%	8.9µM*	-4%
O=C(NNc1ccccc1)Nc1cc(Cl)ccc1Cl	-8%	40µM*	-18%	nt
COc1ccc(N2CCN(C(=O)CCn3nc(C)c(S(=O)(=O)N4CCCC4)c3C)CC2)cc1	nt	17%	3%	nt
SMILES	PLK1 PBD inh	VDR inhibitor	BRCA1 expr act	Tb PFK block
COc1cccc(CNC(=O)Cn2ccc3cc(S(=O)(=O)N4CCCC4)ccc32)c1OC	30µM*	-27%	17%	-4%
Cc1cccc(/C(N)=N/OC(=O)CCc2ccccc2)c1	-2%	7%	13µM*	2%
CN=c1scc(-c2cccs2)n1/N=C/c1ccc(O)c(O)c1O	6.7µM*	?	-14%	-8%
O=C(O)CCN1C(=O)/C(=C2\C(=O)N(Cc3ccc(F)cc3)c3ccccc32)SC1=S	19µM*	?	0%	-3%
NS(=O)(=O)c1cccc(NC(=O)CCSc2ccc(Cl)cc2)c1	12µM*	?	-38%	1%
O=C(NCc1cccn1Cc1ccccc1)Nc1ccc(Br)cc1F	nt	2%	nt	nt
CCCCOc1nc2ccccc2nc1C(C#N)C(=O)NC1CCCCC1 (centres undefined)	27µM*	-11%	-19%	3%
C=C1C=C(C(F)F)n2ncc(C(=O)N3CCN(c4ccccc4)CC3)c2N1	nt	nt	0%	nt
O=C(N/N=C1/CC2C=CCC12)c1ccco1 (centres undefined)	30µM*	?	37%	2%
O=C1C(Cl)=C(N2CCOCC2)C(=O)N1c1ccccc1Cl	-17%	45µM*	2%	2%
O=C1c2ccccc2C(=O)N1C1C=CC=CC=C1	30µM*	nt	-6%	nt
CC(C)[C@@H](CC(=O)N[C@@H]1CCNC[C@H]1C(=O)N[C@H](CC(=O)N[C@@H](CCC(=O)O)CC(=O)O)Cc1c[nH]c2ccccc12)NC(=O)C[C@H](CO)NC(=O)[C@@H]1CCCC[C@H]1N	nt	4%	nt	nt
Cc1ccc(-c2nc(C(=O)NC3CCCCCC3)no2)cc1	9.5µM*	79µM*	75%	nt
Cc1ccccc1C(=O)Oc1cc(N)n(S(C)(=O)=O)n1	-22%	3%	9%	-5%
O=C1/C(=C\c2cccnc2)Sc2ccccc21	24µM*	?	-18%	-1%
CC(=O)O[C@@H]1C(CO[Si](C)(C)C(C)(C)C)=C(Br)C(=O)[C@@H]2O[C@]12C	nt	25µM*	nt	nt
Fc1ccc(NC(=S)NCc2ccccc2)cc1	-11%	-3%	7%	-7%
COc1ccc(C(C#N)=C2C=CC(=NO)C(C)=C2Cl)cc1	-25%	?	-26%	nt
CCOC(=O)/C(=C/c1ccc(OC(=O)c2ccncc2)cc1)C(C)=O	?	?	0%	-1%
Cc1cc(C)nc(NS(=O)(=O)c2ccc(N=Cc3c(C)[nH]n(-c4ccccc4)c3=O)cc2)n1	27µM*	?	15%	-4%
CC1CCCCN1Cc1c(O)ccc2c(=O)c(-c3ccc(Cl)cc3)coc12 (centres undefined)	-6%	-7%	10µM*	0%
COc1ccc(OCC(=O)Nc2ccc3c(c2)nc(CN2CCCC2)n3C)cc1	27µM*	3%	2%	-4%
O=C(COc1ccccc1F)NNC(=O)c1cccc(-n2cccc2)c1	-3%	4%	2%	-10%
CCn1c(C)nc2cc(C(=O)NNC(=S)Nc3ccc(Cl)cc3)ccc21	-24%	-5%	-2%	-13%
Cc1cc(NC(=O)c2ccc([N+](=O)[O-])cc2)no1	21µM*	?	71%	2%
SMILES	PLK1 PBD inh	VDR inhibitor	BRCA1 expr act	Tb PFK block
CC(C)(C)OC(=O)C1=NOC2(C=CC(=O)C=C2)C1	nt	28µM*	nt	nt
CCCOc1ccc(CNC(=O)Cc2cccs2)cc1	-3%	5%	7.9µM*	1%
Cc1ccc(CCC(=O)Nc2ccc(CC(=O)O)cc2)o1	12µM*	79µM*	-2%	18%
CCOCCOC(=O)Cn1cnc2scc(-c3ccc(C)cc3)c2c1=O	2%	-5%	0%	1%
Cc1ccc(NC(=O)c2ccc(CN3CC(=O)N4CCCCC4C3=O)cc2)cc1C (centres undefined)	nt	12%	nt	nt
Cc1ccc(CCN2CC(C(=O)NCCCN3CCC(C)CC3)CC2=O)cc1 (centres undefined)	27µM*	?	-26%	1%
O=C(Nc1ccc2nc(C3CC3)n(Cc3ccccc3)c(=O)c2c1)C1CC1	0%	5%	113%	-8%
Cc1nn(C(=O)c2ccccc2)c(C)c1Sc1ccc(Cl)cc1	nt	-18%	nt	nt
Cc1c(CCC(=O)O)c(=O)oc2cc3occ(-c4ccc(Cl)cc4)c3cc12	?	-29%	-13%	-5%
